These results are taken from PubChem BioAssay.

SMILES strings stand for the structures. Active and inactive are the calls of the source.

The nature of experiment [1]: optical density shifts of acrAB sulA E. coli – strain DRC41, OD650, 48 h, E. coli filamentation inducer project, primary screen (AID 1152).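 Also: E. coli MC1000 strain DRC41 lacking acrAB efflux pump and sulA.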 Particulars: higher = more signal, called active from +8 up or from −8 down.
A short description of experiment [2]: probe aLefty1 binding on compound microarray – biochemical, small-molecule microarray, 635/667 nm fluorescence, primary screen (AID 1153).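 Also: score merges spot fluorescence with signal-to-noise ratio from the scanned slide images.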 Particulars: higher = more signal.
Experiment [3] in a line: plasmodial surface anion channel blockers, osmotic lysis – cell-based, P. falciparum Indochina, OD700, 1 h, primary screen (AID 1154). Particulars: P. falciparum Indochina infected RBC osmotic lysis, higher = more signal, called active from +8 up or from −8 down.
The nature of experiment [4]: plasmodial surface anion channel blockers, osmotic lysis – cell-based, P. falciparum Indochina, OD700, 2 h, primary screen (AID 1155).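 Also: lysis reports solute entry through the parasite surface anion channel PSAC.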 Particulars: P. falciparum Indochina infected erythrocytes, higher = more signal, called active from +8 up or from −8 down.
A short description of experiment [5]: changes in parasitized red cell lysis, either direction – P. falciparum Indochina, OD700, 3 h, PSAC antagonist project, primary screen (AID 1156). Particulars: P. falciparum-infected erythrocytes, osmotic lysis, higher = more signal, called active from +8 up or from −8 down.
Experiment [6] can be described thus: plasmodial surface anion channel blockers, osmotic lysis – cell-based, P. falciparum Indochina, OD700, 18 h, primary screen (AID 1157). Particulars: P. falciparum Indochina infected erythrocytes, osmotic lysis OD700, 18 h; higher = more signal, called active from +8 up or from −8 down.
A short description of experiment [7]: S6 kinase pathway phospho-S6 level changes – cell-based, A549, cytoblot, luminescence, serum-stimulated, primary screen (AID 1158).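 Also: serum-stimulated A549 lung adenocarcinoma cells; signal is phosphorylated S6 detected by cytoblot immunostaining with HRP secondary.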 Particulars: 5 h, higher = more signal.
Experiment [8] concerns the target NADPH oxidase 2 (Homo sapiens) (UniProt P04839). In words: compounds shifting NOX2 Amplex Red fluorescence – cell-based, HEK293-NOX2, PMA-stimulated, NOX inhibitor project, primary screen (AID 1159). Also: test concentration not given here. Particulars: 45 min, higher = more signal, called active from +8 up or from −8 down.
The target in experiment [9] is NADPH oxidase 4 (Homo sapiens) (UniProt Q9NPH5). In words: compounds shifting NOX4 Amplex Red fluorescence – cell-based, HEK293-NOX4, tetracycline-induced, NOX inhibitor project, primary screen (AID 1160). Particulars: HEK293-NOX4, Amplex Red H2O2 fluorescence, 45 min; higher = more signal, called active from +8 up or from −8 down.
The target in experiment [10] is NADPH oxidase 5 (Homo sapiens) (UniProt Q96PH1). In words: compounds shifting NOX5 Amplex Red fluorescence – cell-based, HEK293-NOX5, NOX inhibitor project, primary screen (AID 1161). Particulars: HEK293-NOX5, ionomycin, 45 min, higher = more signal.
Experiment [11] can be described thus: compound effects on lung adenocarcinoma cell viability – A549, calcein-AM fluorescence, 48 h, basal, profiling panel (AID 1162). Also: test concentration not given here. Particulars: higher = more signal.
Experiment [12] can be described thus: compound effects on differentiated 3T3-L1 adipocyte viability – cell-based, 3T3-L1 adipocytes, calcein-AM fluorescence, 48 h, basal, profiling panel (AID 1163). Also: test concentration not given here. Particulars: 3T3-L1 adipocytes viability, higher = more signal.
Experiment [13] is described as follows: compound effects on hepatocellular carcinoma cell viability – HepG2, calcein-AM fluorescence, 48 h, basal, profiling panel (AID 1164). Also: test concentration not given here. Particulars: higher = more signal.
The nature of experiment [14]: compound effects on multiple myeloma cell viability – MM1S, calcein-AM fluorescence, 48 h, basal, profiling panel (AID 1165).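 Also: viability of MM1S multiple myeloma cells under basal unstimulated conditions; test concentration not given here.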 Particulars: higher = more signal.
A short description of experiment [15]: calcein-AM signal in unstimulated myeloma cells – cell-based, calcein-AM fluorescence, 48 h, PK04 Diversity Set, profiling panel (AID 1166).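 Also: cells grown under basal conditions without added stimulus; test concentration not given here.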 Particulars: RPMI8226 myeloma viability, higher = more signal.
Experiment [16] in a line: JC-1 mitochondrial signal, unstimulated HepG2 cells – cell-based, JC-1 fluorescence, 24 h, 100 nL compound, profiling panel (AID 1167). Also: test concentration not given here. Particulars: HepG2 mitochondrial potential, higher = more signal.
The nature of experiment [17]: JC-1 mitochondrial signal, unstimulated adipocytes – cell-based, JC-1 fluorescence, 3T3-L1 adipocytes, 24 h, 100 nL compound, profiling panel (AID 1168). Also: test concentration not given here. Particulars: JC-1 mitochondrial fluorescence, higher = more signal, called active from +8 up or from −8 down.
A short description of experiment [18]: JC-1 mitochondrial signal, unstimulated myeloma cells – cell-based, JC-1 fluorescence, RPMI8226, 24 h, 100 nL compound, profiling panel (AID 1169). Also: test concentration not given here. Particulars: JC-1 mitochondrial potential fluorescence, higher = more signal.
The nature of experiment [19]: JC-1 mitochondrial signal, unstimulated MM1S myeloma – cell-based, JC-1 fluorescence, 24 h, 100 nL compound, profiling panel (AID 1170). Also: test concentration not given here. Particulars: MM1S mitochondrial potential, higher = more signal.
A short description of experiment [20]: resazurin metabolic signal in A549 cells – cell-based, resazurin fluorescence, 24 h, PK04 Diversity Set, profiling panel (AID 1171). Also: test concentration not given here. Particulars: A549 viability, higher = more signal, called active from +8 up or from −8 down.

Sequence of NADPH oxidase 2 (Homo sapiens) (P04839 whole entry, looked up): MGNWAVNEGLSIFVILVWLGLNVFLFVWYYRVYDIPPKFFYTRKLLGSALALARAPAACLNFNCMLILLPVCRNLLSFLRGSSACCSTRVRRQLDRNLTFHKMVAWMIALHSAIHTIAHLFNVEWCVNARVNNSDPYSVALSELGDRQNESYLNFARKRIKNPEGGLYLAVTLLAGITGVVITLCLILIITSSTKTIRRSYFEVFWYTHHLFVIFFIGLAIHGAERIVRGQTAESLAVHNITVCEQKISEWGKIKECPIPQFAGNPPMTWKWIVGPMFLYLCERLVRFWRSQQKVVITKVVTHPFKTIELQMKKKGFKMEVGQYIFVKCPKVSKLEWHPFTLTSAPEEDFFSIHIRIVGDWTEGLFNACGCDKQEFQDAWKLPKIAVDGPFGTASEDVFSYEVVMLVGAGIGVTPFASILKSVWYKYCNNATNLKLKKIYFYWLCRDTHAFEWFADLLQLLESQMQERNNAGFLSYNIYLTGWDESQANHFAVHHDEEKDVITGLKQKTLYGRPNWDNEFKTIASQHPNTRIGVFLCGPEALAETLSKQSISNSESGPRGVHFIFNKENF
Sequence of NADPH oxidase 4 (Homo sapiens) (Q9NPH5 whole entry, looked up): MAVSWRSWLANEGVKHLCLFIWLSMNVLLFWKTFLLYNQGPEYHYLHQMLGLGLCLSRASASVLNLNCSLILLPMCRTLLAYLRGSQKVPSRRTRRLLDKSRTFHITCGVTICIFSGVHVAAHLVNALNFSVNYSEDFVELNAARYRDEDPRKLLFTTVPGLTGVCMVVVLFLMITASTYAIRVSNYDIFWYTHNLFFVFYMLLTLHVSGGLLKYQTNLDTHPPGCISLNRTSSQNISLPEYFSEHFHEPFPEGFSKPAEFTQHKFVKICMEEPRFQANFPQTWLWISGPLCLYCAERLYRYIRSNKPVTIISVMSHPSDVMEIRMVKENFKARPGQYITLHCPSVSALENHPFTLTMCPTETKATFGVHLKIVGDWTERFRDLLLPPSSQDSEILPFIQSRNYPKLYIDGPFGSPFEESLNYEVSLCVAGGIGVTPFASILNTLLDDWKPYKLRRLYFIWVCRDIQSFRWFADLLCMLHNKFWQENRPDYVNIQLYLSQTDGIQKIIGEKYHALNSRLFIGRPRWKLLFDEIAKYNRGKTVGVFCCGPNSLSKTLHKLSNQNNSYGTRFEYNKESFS
Sequence of NADPH oxidase 5 (Homo sapiens) (Q96PH1 whole entry, looked up): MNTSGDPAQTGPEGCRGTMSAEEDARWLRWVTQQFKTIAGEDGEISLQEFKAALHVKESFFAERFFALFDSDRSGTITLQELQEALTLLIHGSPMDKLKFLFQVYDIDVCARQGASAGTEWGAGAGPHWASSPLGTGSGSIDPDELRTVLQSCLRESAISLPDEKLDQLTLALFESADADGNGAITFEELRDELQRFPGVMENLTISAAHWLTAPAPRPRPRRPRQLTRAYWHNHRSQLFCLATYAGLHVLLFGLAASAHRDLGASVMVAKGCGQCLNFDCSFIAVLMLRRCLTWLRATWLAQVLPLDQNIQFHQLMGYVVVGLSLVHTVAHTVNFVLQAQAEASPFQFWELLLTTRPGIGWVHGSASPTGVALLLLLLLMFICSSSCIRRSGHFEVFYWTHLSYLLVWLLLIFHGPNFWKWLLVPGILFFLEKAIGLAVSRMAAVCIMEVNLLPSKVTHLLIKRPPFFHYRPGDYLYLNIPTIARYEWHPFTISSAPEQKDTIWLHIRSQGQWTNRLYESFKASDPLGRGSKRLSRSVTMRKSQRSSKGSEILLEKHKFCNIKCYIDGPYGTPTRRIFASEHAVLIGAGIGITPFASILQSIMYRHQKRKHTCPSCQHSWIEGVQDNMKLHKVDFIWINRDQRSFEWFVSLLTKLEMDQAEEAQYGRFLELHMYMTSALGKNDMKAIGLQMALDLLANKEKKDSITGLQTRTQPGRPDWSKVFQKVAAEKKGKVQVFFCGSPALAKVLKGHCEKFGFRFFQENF

For the compound `O=C1O[C@@H](c2ccccc2)[C@@H](c2ccccc2)N2[C@@H](c3ccc(O)cc3)[C@]3(C(=O)Nc4ccc(C#CCCO)cc43)[C@@H](C(=O)N3CCN(c4ncccn4)CC3)[C@H]12`, the z-score is 1.81 (inactive) in experiment [1]; 1.97 (inactive) in experiment [3]; 1.01 (inactive) in experiment [4]; -0.834 (inactive) in experiment [5]; 0.516 (inactive) in experiment [6]; -0.138 in experiment [7]. For the same compound, the z-score in [8] was 0.941 (inactive); in experiment [9] it was -0.341 (inactive); in experiment [10] it was 0.594; in [11], -0.716; in experiment [12] it was -0.0773; in experiment [13], 0.0219. Moreover, the z-score was 0.441 in experiment [14]; 0.1 in [15]; -1.95 in experiment [16]; -0.252 (inactive) in [17]; -0.681 in [18]; -0.425 in experiment [19]. Moreover, the z-score in [20] was 0.378 (inactive). In experiment [2], the composite z-score amounted to 0.348.
As for `CO[C@H]1O[C@H](CO)[C@@H](OC(=O)Nc2ccc(Br)cc2)[C@@H]2OC(=O)[C@@H](Cc3ccccc3)C/C=C/C[C@H](Cc3ccccc3)C(=O)O[C@@H]12`, the z-score in experiment [1] was 0.931 (inactive); in experiment [3], 3.36 (inactive); in experiment [4] it was 0.956 (inactive); in [5], -1.12 (inactive); in experiment [6], 1.35 (inactive); in experiment [7], 0.311. Also, the z-score in [8] was 0.647 (inactive); in [9], 0.263 (inactive); in experiment [10], 0.0979; in experiment [11], 0.468; in experiment [12], 0.424; in experiment [13] it was -1.35. The z-score in experiment [14] is -1.41; in [15] it was -3.32; in experiment [16], 0.125; in experiment [17], 2.12 (inactive); in experiment [18] it was -1.19; in experiment [19], -0.241. In addition, the z-score in experiment [20] is -3.17 (inactive). For the same compound, the composite z-score in experiment [2] amounted to 0.057.
Consider `COCCOC(=O)N1C(=O)[C@@]2(c3cc(C#CC4(O)CCCCCC4)ccc31)[C@H](c1ccc(O)cc1)N1[C@H](c3ccccc3)[C@H](c3ccccc3)OC(=O)[C@H]1[C@@H]2C(=O)N1CCN(c2ncccn2)CC1`, for which the z-score in experiment [1] was -0.533 (inactive); in [3], 0.138 (inactive); in [4] it was 0.525 (inactive); in [5], -0.166 (inactive); in [6], -0.0236 (inactive); in [7], 0.159. Moreover, the z-score in experiment [8] was 1.54 (inactive); in experiment [9], 0.996 (inactive); in [10] it was 1.11; in experiment [11], -0.98; in experiment [12] it was 0.284; in experiment [13], 0.278. Also, the z-score in experiment [14] is -1.61; in [15], -1.16; in experiment [16], -0.81; in experiment [17] it was -0.912 (inactive); in experiment [18], -0.406; in experiment [19], -0.091. The z-score in experiment [20] was 0.435 (inactive). In addition, the composite z-score in [2] came out at 0.477.
With `COc1cccc(C)c1NC(=O)O[C@H]1[C@H](OC(=O)Nc2ccc3c(c2)OCO3)[C@@H](OC(=O)Nc2ccc3c(c2)OCO3)[C@@H](OC)O[C@@H]1CO`, the z-score in experiment [1] was 0.132 (inactive); in experiment [3], 5.81 (inactive); in experiment [4] it was 1.26 (inactive); in experiment [5] it was 0.579 (inactive); in [6], 0.349 (inactive); in [7], -0.227. In addition, the z-score in [8] was -1.21 (inactive); in [9], -0.747 (inactive); in [10] it was -1.67; in [11], -0.551; in experiment [12] it was -0.271; in [13], -1.28. Also, the z-score in [14] was -2.27; in [15], -0.815; in [16] it was -0.445; in experiment [17], 0.925 (inactive); in experiment [18], -0.863; in experiment [19] it was -0.0492. In addition, the z-score in [20] is -0.315 (inactive). The composite z-score in experiment [2] was -0.165.
For `O=C1C2C=CC(C(O)c3cccc(O)c3)N(Nc3ccc([N+](=O)[O-])cc3)C2C(=O)N1c1ccccc1` (stereo not given), the z-score is -0.367 (inactive) in experiment [1]; 23.8 (active) in experiment [3]; 5.34 (inactive) in experiment [4]; 3.57 (inactive) in [5]; 1.22 (inactive) in experiment [6]; -0.609 in [7]. Also, the z-score in experiment [8] is -2.1 (inactive); in experiment [9], -4.41 (inactive); in [10], -4.26; in [11], -0.505; in experiment [12] it was -0.55; in experiment [13], -0.0586. The z-score in [14] was -0.0899; in experiment [15], 0.45; in experiment [16] it was -2.01; in experiment [17], -1.78 (inactive); in [18], -0.217; in [19] it was -1.25. In experiment [20], the z-score was 0.014 (inactive). Further, the composite z-score in experiment [2] came to 0.0361.
